Among all 360,000 compounds or so, about 7,500 (2.1%) were called active. Entries that show only a call come without a potency. Not shown: some 20% with an inconclusive outcome. This is one part of a sample in which actives are shown more often than they occur. The call rests on the fitted dose curve; in most records, active means well fitted inhibition curve with a large enough effect; inconclusive means small, poorly fitted or top-dose-only effect, or effect the other way; inactive means flat fitted curve, though single readings scatter.

57 compounds from PubChem BioAssay AID504444 (National Center for Advancing Translational Sciences (NCATS), 2011) can be followed below.
Potency means the concentration at half of the fitted maximal effect.

This assay is described as follows: Nrf2 qHTS screen for inhibitors. Further: nearly all actives have a fitted effect of over 60% in size. Particulars: A549 ARE-Fluc reporter, luciferase luminescence, 18-24 h; series mostly up to 46 µM. An excerpt:
NIH Molecular Libraries Probe Production Network [MLPCN]
NIH Chemical Genomics Center [NCGC]
Assay Provider: Shyam Biswal, Johns Hopkins University
Nrf2 is a transcription factor that maintains cellular redox homoestasis and protects cells from xenobiotics. Nrf2 binds to the antioxidant response element (ARE) to induce gene expression of a broad spectrum of genes that encode for antioxidants. […] Finding a small molecule that act as an inhibitor of Nrf2 function would represent a novel therapeutic target that could lead to improvement in survival of patients undergoing chemo- and/or radio- therapy.
This is the Nrf2 activity measured in the luminescent read.
1. Shibata, T., et al., Genetic Alteration of Keap1 Confers Constitutive Nrf2 Activation and Resistance to Chemotherapy in Gallbladder Cancer. Gastroenterology, 2008.
2. Sjoblom, T., et al., The consensus coding sequences of human breast and colorectal cancers. Science, 2006. 314(5797): p. 268-74.
NCGC Assay Protocol Summary:
A concentration-response assay was performed with A549 ARE_Fluc cells which are suspended in 5% FBS OPTI-MEM. Five uL were dispensed into 1536-well white TC-treated plate using the Kalypsys dispenser to achieve a density of 5000 cells/well in all columns except column 1. The plate is incubated at 37deg C at 5% CO2 for 2 hours before 23 nL of compounds are added with the Kalypsys pin tool equipped with a 1,536-pin array containing 10-nL slotted pins (FP1S10, 0.457-mm diameter, 50.8 mm long; V&P Scientific). The control compounds Budesonide and Staurosporine are both added at a concentration of 2mM and Budesonide is also added as a 1:10 titration, starting at 200uM, to achieve dose-response. After an 18-24 hour incubation at 37deg C at 5% CO2, 5ul of medium is added to column 1. Afterwards 1ul of 5x of CellTiter-Fluor (Promega) is added to every well. The plate is then incubated at 37deg C at 5% CO2 for 30 minutes before they are read on the ViewLux (Perkin Elmer) for a fluorescent read Ex=405(10)/Em=525(10) for a 3 second exposure, 2x binning, and high gain. Then 3 uL of 3x BugLite is dispensed into all wells and the plate is incubated at ambient room temperature for 15 minutes. Afterwards another ViewLux read is performed using the clear filter to get a luminescent read with the settings of 40 second exposure, 2x binning, and high gain. Cytotoxicity is assessed through the first fluorescent read and then biochemical activity against Nrf2 is measured in the luminescent read.
A general note: Quantitative high-throughput screening tests each substance at several concentrations.
For the compound `Cc1ccccc1-c1nc2cc(NC(=O)c3cccc(OCCC(C)C)c3)ccc2o1`, the Potency was 6.51 µM (active).
Regarding `Cc1ccc(NC(=O)c2ccc(Cl)nc2)cc1S(=O)(=O)N1CCOCC1`, the Potency entry was “inactive”.
Turning to `CSc1ncc(Cl)c(C(=O)Nc2ccc(S(=O)(=O)N3CCCC(C)C3)cc2)n1` (configuration not stated), the Potency result was “inactive”.
On to `O=C(Cc1ccc(Br)cc1)N1CCN(c2ccccn2)CC1`, for which the Potency entry was “inactive”.
Same read-out and setting: with `O=C(Nc1cc(S(=O)(=O)Nc2ccc(Cl)cc2)ccc1O)c1ccc(F)cc1F` the entry was “inactive”; with `O=C(c1ccc2c(c1)OCCO2)C1CCN(S(=O)(=O)c2cccc(F)c2)CC1`, 14.6 µM (active); with `Oc1ccc(/C=C/c2c(F)cccc2F)c2cccnc12`, “inactive”.
`COc1cc(O)c2c(=O)c3c(O)c(O)ccc3oc2c1OC`: the Potency result is “inactive”.
Take `Cc1ccc(CN(C(=O)c2ccccc2[N+](=O)[O-])c2ccccn2)cc1`: the Potency entry is “inactive”.
On the same count and under the same terms, with `COC(=O)CN(C(=S)Nc1ccc(Cl)cc1)C1CC(=O)N(c2ccc(OC)cc2)C1=O` (configuration not stated) the entry was “inactive”; with `CCN(Cc1ccncc1)C(=O)CCc1ccccc1`, “inactive”.
The same measure, in the same setting: then `O=C(Cn1cc(SCc2ccccc2)c2ccccc21)N1CCCCC1`, with “inactive”; and `Cc1cc(N2CCCC2)ccc1NC(=O)COc1ccc(Cl)cc1`, with “inactive”; and `Cc1ccc(NC(=O)c2ccc(S(=O)(=O)NCC3CCCO3)cc2)cc1C` (configuration not stated), with “inactive”.
On the same count and under the same terms, then `CCC(CC)COC(=O)C1=C(C)NC(=O)NC1c1ccc([N+](=O)[O-])cc1` (configuration not stated), with 25.9 µM (active); and `CCCN1CN=C(NS(=O)(=O)c2ccc(NC(C)=O)cc2)NC1`, with “inactive”.
As to `O=C1c2ccccc2[C@@H]2C[C@@H](O)[C@H](Nc3ccccc3Cl)CCN12`, the Potency result is “inactive”.
For the compound `CC1CCCCC1NC(=O)NC(=O)COC(=O)C1=NN(c2ccccc2)C(=O)CC1` (configuration not stated), the Potency entry was “inactive”.
`CCCNC(=O)c1ccc(N2CCC3(CC2)CC(c2ccc(Cl)cc2)=NO3)c([N+](=O)[O-])c1`: the Potency is 23.1 µM (active).
Consider `NC(=O)C1CCN(C(=O)c2cc(S(=O)(=O)N3CCN(c4ccccc4)CC3)ccc2Cl)CC1`, for which the Potency entry was “inactive”.
As for `CC1CCCN(C(=O)Cn2c(=O)oc3cc(S(=O)(=O)N4CCCCC4C)ccc32)C1` (configuration not stated), the Potency result was “inactive”.
`COc1ccc(C(=O)Nc2c(Cl)cc(Cl)cc2C(=O)N2CCC(C)CC2)cc1`: the Potency result was “inactive”.
Turning to `Cc1cc(C(=O)Nc2c(C)nn(Cc3ccccc3)c2C)on1`, the Potency result is “inactive”.
Regarding `COc1ccc(CCNc2cc(N3CCN(C(=O)c4ccccc4OC)CC3)ccc2[N+](=O)[O-])cc1OC`, the Potency was 5.8 µM (active).
On the same count and under the same terms, with `COc1ccc(C(F)(F)F)cc1NC(=O)c1sc2nc(-c3cccs3)ccc2c1N` the entry was “inactive”.
In the case of `CC(=O)N1c2ccc(S(=O)(=O)N3CCCC(C(=O)Nc4cccc(Cl)c4)C3)cc2CC1C` (configuration not stated), the Potency was 6.51 µM (active).
Still for that read-out and setting: then `O=C(NNC(=S)Nc1ccccc1)c1cccc(S(=O)(=O)N2CCOCC2)c1`, with “inactive”; and `CN1C(c2ccc(F)cc2)=CS/C1=C(/C#N)c1nnc2n1-c1ccccc1SC2`, with “inactive”; and `COC(=O)CN1C(=O)CSc2ccc(S(=O)(=O)Nc3cc(C)ccc3C)cc21`, with “inactive”.
On to `CC1=CC(C)(C)N(C(=O)CSc2nccn2C)c2cc(C)ccc21`, for which the Potency entry was “inactive”.
For `O=C(c1ccc(Cl)c(S(=O)(=O)N2CCCCC2)c1)N1CCCCCC1`, the Potency result is “inactive”.
On to `Cc1cc(C)cc(NS(=O)(=O)c2ccc(F)cc2)c1`, for which the Potency entry was “inactive”.
Regarding `O=C(Nc1ccc(Cl)cc1)Nc1ccc(C(=O)N2CCOCC2)cc1`, the Potency entry is “inactive”.
In the case of `O=C(Nc1cc(-c2ccccc2)nn1-c1ccccc1F)c1ccc([N+](=O)[O-])cc1`, the Potency was 20.6 µM (active).
For `CCOc1ccccc1NC(=S)C(=C([O-])c1ccc2c(c1)OCCO2)[n+]1ccc(CC)cc1`, the Potency result is “inactive”.
Still for that read-out and setting: with `O=C(OCCOc1ccccc1Cl)c1cc(S(=O)(=O)N2CCCCC2)ccc1N1CCOCC1` the figure was 6.51 µM (active).
As for `CN1CCN(S(=O)(=O)c2cccc(C(=O)O)c2)CC1`, the Potency result is “inactive”.
As for `N#CN1CCC(NC(=O)c2ccc(F)cc2)CC1`, the Potency result is “inactive”.
For `O=C(N/N=C/c1ccccn1)c1cccnc1`, the Potency entry is “inactive”.
Take `Cc1cccc(N=C2NN=C(c3c[nH]c4ccccc34)CS2)c1`: the Potency result was “inactive”.
With `NC(=O)CC(NC(=O)Cc1ccc(Br)cc1)c1ccc(NC2CC3CCC2C3)c([N+](=O)[O-])c1` (configuration not stated), the Potency was 18.4 µM (active).
For `COc1cc2nc(SCc3ccc(F)cc3)n3nc(CCn4c(C)nc5ccccc54)nc3c2cc1OC`, the Potency entry is “inactive”.
On to `COCCNC(=O)Cn1cc(C(=O)c2cccs2)c2ccccc21`, for which the Potency entry was “inactive”.
The same measure, in the same setting: with `Cc1cccc(NC(=O)c2nnn(CC(=O)Nc3ccc(C(C)C)cc3)c2N)c1C` the entry was “inactive”; with `COc1ccc(-c2noc(CCC(=O)N3CCN(c4cccc(C)c4)CC3)n2)cc1`, “inactive”.
For the compound `O=C(CNC(=O)c1ccc(Cl)cc1Cl)OC(C(=O)Nc1cc(C(F)(F)F)ccc1Cl)c1ccccc1` (configuration not stated), the Potency entry is “inactive”.
As to `COc1ccc(NC(=O)CN(C)C(=O)c2cccc(S(=O)(=O)N3CCN(c4ccccc4)CC3)c2)cc1`, the Potency was 16.4 µM (active).
Consider `CCN1CCN(c2cc(C)c3cc(NC(=O)c4cc(Cl)ccc4OC)ccc3n2)CC1`, for which the activity change, negative = inhibition is 12% [at 9.27 µM] (inactive).
For the compound `CCOC(=O)N1CCC(NC(=O)c2cnn(-c3cccc(C)c3)c2C2CCN(C(=O)OC(C)(C)C)CC2)CC1`, the Potency result was “inactive”.
As to `COc1ccc(CC2c3cc(OC)c(OC)cc3CC[N+]2(C)CCC(=O)OCCCCCOC(=O)CC[N+]2(C)CCc3cc(OC)c(OC)cc3C2Cc2ccc(OC)c(OC)c2)cc1OC` (configuration not stated), the Potency result was “inactive”.
Regarding `CCCOc1ccc(C(=O)Nc2ccc3oc(-c4cccc(Cl)c4Cl)nc3c2)cc1`, the Potency was 5.8 µM (active).
Consider `CC(=O)c1ccc(OCC(O)CN2CCN(S(=O)(=O)c3cccc(Br)c3)CC2)cc1` (configuration not stated), for which the Potency entry was “inactive”.
Take `CC(C)(C)S(=O)(=O)N1Cc2cc(CO)cc(CCO)c2[C@H]1CCO`: the Potency entry is “inactive”.
`Oc1ccc(-c2nc3ccccc3nc2-c2ccc(O)cc2O)c(O)c1`: the Potency result was “inactive”.
The same measure, in the same setting: with `CCNC(=O)c1ccc(OCC(=O)Nc2ccc(F)cc2)c(OC)c1` the entry was “inactive”.
As to `NCCCNC(=S)NCCCN(Cc1ccc(Cl)cc1)c1ccc(Br)cn1`, the Potency entry is “inactive”.
Regarding `Cc1ccc(C(=O)OCC(=O)NCc2cc(C)c(O)c(C)c2)cc1S(=O)(=O)N1CCCCC1`, the Potency result is “inactive”.
